Source: PubChem BioAssay (NCATS)
Inconclusive results are not listed. A call without a number means that no potency is given here. Active and inactive are the calls of the source. Unless noted, calls follow the shape of the dose curve; as a rule, active = well fitted curve in the direction sought with a large enough effect; inconclusive = small, poorly fitted or top-dose-only effect, or another doubt; inactive = no such curve, though single readings can be large; an effect the other way counts as inactive or inconclusive.

Assays:
[1] = target: Ubiquitin carboxyl-terminal hydrolase 1 (Homo sapiens) (UniProt O94782); experiment: Inhibitors of USP1/UAF1: Pilot qHTS (AID 504865); also: nearly all actives have a fitted effect of over 35% in size; also: potency is read from the fitted curve at half-maximal effect
Sequence of Ubiquitin carboxyl-terminal hydrolase 1 (Homo sapiens) (O94782 whole entry, looked up): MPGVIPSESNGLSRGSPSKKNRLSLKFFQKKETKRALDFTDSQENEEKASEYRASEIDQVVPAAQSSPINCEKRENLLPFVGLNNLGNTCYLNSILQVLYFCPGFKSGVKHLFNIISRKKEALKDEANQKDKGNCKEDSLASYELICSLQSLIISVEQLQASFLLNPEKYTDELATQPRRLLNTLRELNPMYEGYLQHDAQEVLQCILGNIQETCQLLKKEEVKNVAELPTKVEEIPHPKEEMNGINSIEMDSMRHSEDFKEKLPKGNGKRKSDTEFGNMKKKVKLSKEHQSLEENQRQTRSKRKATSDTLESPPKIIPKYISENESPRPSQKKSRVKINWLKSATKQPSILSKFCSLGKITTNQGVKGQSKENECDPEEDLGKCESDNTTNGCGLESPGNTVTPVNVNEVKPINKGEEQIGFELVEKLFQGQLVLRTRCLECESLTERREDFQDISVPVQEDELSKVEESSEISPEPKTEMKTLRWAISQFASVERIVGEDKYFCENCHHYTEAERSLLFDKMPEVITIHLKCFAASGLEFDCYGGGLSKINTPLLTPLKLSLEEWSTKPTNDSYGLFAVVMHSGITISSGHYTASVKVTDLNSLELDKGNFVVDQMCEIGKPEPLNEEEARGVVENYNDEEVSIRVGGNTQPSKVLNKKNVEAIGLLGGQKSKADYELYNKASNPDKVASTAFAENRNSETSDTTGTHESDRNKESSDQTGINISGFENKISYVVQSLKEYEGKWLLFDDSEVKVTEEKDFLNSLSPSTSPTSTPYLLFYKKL
Summary of the method: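 In 50mM HEPES pH 7.8 containing 0.5mM EDTA, 1mM TCEP, 0.1 mg/ml BSA and 0.01% Tween-20, 1nM USP1/UAF1 is exposed to compound for 15 min, then Ub-Rho (150nM final) is added and fluorescence is read over time.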

[2] = target: ATPase family AAA domain-containing protein 5 (Homo sapiens) (UniProt Q96QE3); experiment: Validation screen for small molecules that inhibit ELG1-dependent DNA repair in human embryonic kidney (HEK293T) cells expressing luciferase-tagged ELG1 (AID 493107);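 also: cells co-treated with the DNA-damaging agent 5-fluorouridine alongside compound; series mostly up to about 46 µM; inhibitors lower the ELG1-luciferase luminescence signal; nearly all actives have a fitted effect of over 70% in size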
Sequence of ATPase family AAA domain-containing protein 5 (Homo sapiens) (Q96QE3 whole entry, looked up, the tested form may be a part): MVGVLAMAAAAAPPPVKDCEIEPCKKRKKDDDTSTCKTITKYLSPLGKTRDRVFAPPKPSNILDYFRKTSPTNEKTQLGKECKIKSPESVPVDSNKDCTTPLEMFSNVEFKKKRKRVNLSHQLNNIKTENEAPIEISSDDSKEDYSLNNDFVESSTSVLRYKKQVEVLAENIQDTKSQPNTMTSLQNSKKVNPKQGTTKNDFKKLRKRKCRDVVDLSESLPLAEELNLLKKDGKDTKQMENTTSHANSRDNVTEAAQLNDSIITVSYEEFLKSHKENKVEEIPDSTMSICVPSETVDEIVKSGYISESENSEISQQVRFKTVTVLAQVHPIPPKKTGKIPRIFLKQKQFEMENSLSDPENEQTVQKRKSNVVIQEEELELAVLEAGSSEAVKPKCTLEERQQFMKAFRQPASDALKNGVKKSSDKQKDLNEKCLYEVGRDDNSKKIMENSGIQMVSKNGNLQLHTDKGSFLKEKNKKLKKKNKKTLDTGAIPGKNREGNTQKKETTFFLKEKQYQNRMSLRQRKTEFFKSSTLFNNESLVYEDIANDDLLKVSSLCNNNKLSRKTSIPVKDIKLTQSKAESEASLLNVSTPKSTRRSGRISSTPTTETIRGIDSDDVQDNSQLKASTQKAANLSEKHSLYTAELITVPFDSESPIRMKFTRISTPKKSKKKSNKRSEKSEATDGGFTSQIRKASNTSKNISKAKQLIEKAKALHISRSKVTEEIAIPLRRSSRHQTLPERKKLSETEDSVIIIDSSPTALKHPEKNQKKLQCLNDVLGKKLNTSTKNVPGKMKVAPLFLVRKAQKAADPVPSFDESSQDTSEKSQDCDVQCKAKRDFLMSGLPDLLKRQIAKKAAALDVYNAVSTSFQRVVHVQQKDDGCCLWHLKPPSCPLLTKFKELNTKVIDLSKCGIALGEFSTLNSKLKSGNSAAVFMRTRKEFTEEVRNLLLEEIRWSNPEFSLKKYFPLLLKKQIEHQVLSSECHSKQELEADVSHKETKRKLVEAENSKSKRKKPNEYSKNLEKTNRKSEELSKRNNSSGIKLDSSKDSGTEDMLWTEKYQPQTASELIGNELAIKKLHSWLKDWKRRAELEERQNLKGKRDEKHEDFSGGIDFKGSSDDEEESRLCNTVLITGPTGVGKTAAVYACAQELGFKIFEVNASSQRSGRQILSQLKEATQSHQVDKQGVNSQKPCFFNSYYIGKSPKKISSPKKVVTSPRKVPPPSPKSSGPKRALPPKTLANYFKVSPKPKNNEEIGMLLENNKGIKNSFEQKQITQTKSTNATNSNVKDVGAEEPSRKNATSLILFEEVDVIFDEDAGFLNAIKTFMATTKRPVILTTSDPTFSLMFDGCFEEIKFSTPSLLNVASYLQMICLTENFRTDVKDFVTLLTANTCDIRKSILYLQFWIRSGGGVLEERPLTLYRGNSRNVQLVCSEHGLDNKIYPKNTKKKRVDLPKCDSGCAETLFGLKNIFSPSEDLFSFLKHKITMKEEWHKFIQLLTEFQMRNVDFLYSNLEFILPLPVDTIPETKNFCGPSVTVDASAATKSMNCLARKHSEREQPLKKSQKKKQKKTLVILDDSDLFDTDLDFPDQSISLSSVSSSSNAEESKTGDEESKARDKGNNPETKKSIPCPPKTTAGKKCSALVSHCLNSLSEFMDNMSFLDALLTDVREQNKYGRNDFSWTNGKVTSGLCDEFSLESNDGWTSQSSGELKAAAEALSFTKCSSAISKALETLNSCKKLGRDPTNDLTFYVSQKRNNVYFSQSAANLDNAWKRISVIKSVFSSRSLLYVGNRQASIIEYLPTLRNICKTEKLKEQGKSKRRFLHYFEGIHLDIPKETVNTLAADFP
Summary of the method: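 HEK293T cells expressing luciferase-tagged ELG1 were co-treated with 5-fluorouridine and compound or DMSO for 16 hr at 37 °C, 5% CO2. Luciferase activity was then read with ONE-Glo after 30 min at room temperature; suppressed signal indicates blocked ELG1 function.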

[3] = target: Thyrotropin-releasing hormone receptor (Homo sapiens) (UniProt P34981); experiment: qHTS for Small Molecule Agonists and Allosteric Enhancers of Human TRH Receptor: Validation Screen for Agonists (AID 493127;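 active = calcium activation more than 3 SD above the typical response in the agonist read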;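 also: intracellular calcium rise by fluo-8 fluorescence before TRH EC20 addition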); conditions: TRH receptor agonist cell assay; at 2 µM; stronger effect = higher value
Sequence of Thyrotropin-releasing hormone receptor (Homo sapiens) (P34981 whole entry, looked up): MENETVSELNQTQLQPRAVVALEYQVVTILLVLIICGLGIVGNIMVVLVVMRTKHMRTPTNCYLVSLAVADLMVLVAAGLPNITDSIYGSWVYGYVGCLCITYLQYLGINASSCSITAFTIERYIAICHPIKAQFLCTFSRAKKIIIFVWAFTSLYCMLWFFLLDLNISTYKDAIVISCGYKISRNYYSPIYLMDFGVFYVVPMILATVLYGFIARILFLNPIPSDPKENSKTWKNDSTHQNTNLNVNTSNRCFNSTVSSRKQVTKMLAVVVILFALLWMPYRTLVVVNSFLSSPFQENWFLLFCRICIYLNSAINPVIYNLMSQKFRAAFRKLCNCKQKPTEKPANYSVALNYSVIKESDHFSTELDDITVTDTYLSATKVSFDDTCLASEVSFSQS
Summary of the method: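 TRHR-expressing cells were plated overnight in serum-containing medium, then loaded with fluo-8 calcium dye at room temperature for 30 min–1.5 h. After a 10 s baseline, compound was pin-transferred and calcium fluorescence (ex 480/em 530) read kinetically for agonist response.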

[4] = Nrf2 qHTS screen for inhibitors: Validation (AID 493153; active = well fitted inhibition curve with a large enough effect in the main read-out, with a control signal flat, not every such curve was filed as active); conditions: viability change: measured here: cytotoxicity max response
Summary of the method: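 A549 cells carrying an ARE-driven firefly luciferase reporter, in 5% FBS OPTI-MEM, were treated with compounds in concentration-response for 18-24 h at 37°C. Viability was read by CellTiter-Fluor fluorescence, then Nrf2 activity by luciferase luminescence.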

[5] = qHTS for Inhibitors of Cell Surface uPA Generation: Validation Assay (AID 493164);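 also: RAW 264.7 macrophage cells exposed to compound for 18 h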
Description: NIH Chemical Genomics Center [NCGC]
NIH Molecular Libraries Probe Centers Network [MLPCN]
Assay Submitter (PI): Thomas Bugge
The overall objective of this project is to perform a quantitative high throughput screen (qHTS) to identify novel compounds that inhibit the generation of cell surface urokinase activity. The urokinase plasminogen activator (uPA) is one of the two primary endogenous systems that mediate plasminogen activation into plasmin. Members of this system, including uPA and its receptor (uPAR), are overexpressed in several malignant tumors. This system plays a major role in adhesion, migration, invasion and metastasis of cancer cells. Small molecule inhibitors of the uPA system will serve as probes to understand the molecular mechanisms of the uPA cascade and better understanding the microenvironmental circumstances that facilitate the activation of plasminogen by uPA, and finally may provide novel candidate agents for anticancer drug therapy.
[…] […] Upon inhibition of the uPA activation cascade, the subsequent cell surface uPA activity-dependent translocation of LF into the cytoplasm is inhibited. ATP-Lite is used to measure intracellular ATP concentrations, which remain increased if LF entry into the cytoplasm is inhibited. This validation assay was performed using a small set of validation compounds. […]
7.Reading plates by ViewLux with an exposure length of 5 seconds.

[6] = target: Galactokinase (Homo sapiens) (UniProt P51570); experiment: qHTS Validation Assay for Inhibitors of Human Galactokinase (GALK) (AID 493189)
Sequence of Galactokinase (Homo sapiens) (P51570 whole entry, looked up): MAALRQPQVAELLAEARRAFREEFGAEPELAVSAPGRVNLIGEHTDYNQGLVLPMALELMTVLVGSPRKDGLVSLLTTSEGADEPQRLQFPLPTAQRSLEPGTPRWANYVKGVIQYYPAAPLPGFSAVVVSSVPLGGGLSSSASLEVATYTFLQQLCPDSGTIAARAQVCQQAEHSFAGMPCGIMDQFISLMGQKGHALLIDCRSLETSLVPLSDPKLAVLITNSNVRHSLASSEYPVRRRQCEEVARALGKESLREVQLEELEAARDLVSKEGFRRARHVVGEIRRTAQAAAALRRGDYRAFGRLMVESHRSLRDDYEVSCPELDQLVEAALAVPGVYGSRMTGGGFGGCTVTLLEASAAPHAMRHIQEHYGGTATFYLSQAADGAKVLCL
Summary of the method: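 5 nM GALK / 100 uM galactose / 35 uM ATP, 20 mM HEPES pH8.0, 5 mM MgCl2, 60 mM NaCl, 1 mM DTT, 0.01% BSA (final). RT 1 h; Kinase-Glo Plus luminescence.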

[7] = Validation screen for small molecules that induce DNA re-replication in SW480 colon adenocarcinoma cells (AID 504364)
Summary of the method: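 SW480 cells seeded at 250 per well were exposed to compound or DMSO for 48 hr at 37 C, 5% CO2, then stained with Hoechst for 40 min. DNA content per nucleus was imaged (405 nm ex, 500-530 nm em).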

[8] = target: Peptidyl-prolyl cis-trans isomerase NIMA-interacting 1 (Homo sapiens) (UniProt Q13526); experiment: qHTS Validation Assay to Find Inhibitors of Pin1 (AID 504536; active = well fitted inhibition curve with a large enough effect in the polarisation, with a control signal flat, not every such curve was filed as active; the % refers to the polarisation)
Sequence of Peptidyl-prolyl cis-trans isomerase NIMA-interacting 1 (Homo sapiens) (Q13526 whole entry, looked up): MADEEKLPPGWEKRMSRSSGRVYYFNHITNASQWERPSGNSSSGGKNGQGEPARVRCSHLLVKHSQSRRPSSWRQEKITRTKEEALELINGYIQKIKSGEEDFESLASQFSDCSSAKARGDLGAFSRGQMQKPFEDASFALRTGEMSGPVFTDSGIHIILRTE
Summary of the method: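 Fluorescence polarization competition: compounds (titration) displace HiFluor-488-labeled Pin1-1b peptide from Pin1 (0.3 uM final) in pH 7.5 HEPES buffer with DTT, 10 min at room temperature; %Activity normalized to no-enzyme wells, curves fitted.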

[9] = target: Phosphoglycerate kinase, glycosomal (Trypanosoma brucei brucei) (UniProt P07378); experiment: qHTS Validation Assay to Find Inhibitors of Phosphoglycerate Kinase (AID 504547)
Sequence of Phosphoglycerate kinase, glycosomal (Trypanosoma brucei brucei) (P07378 whole entry, looked up): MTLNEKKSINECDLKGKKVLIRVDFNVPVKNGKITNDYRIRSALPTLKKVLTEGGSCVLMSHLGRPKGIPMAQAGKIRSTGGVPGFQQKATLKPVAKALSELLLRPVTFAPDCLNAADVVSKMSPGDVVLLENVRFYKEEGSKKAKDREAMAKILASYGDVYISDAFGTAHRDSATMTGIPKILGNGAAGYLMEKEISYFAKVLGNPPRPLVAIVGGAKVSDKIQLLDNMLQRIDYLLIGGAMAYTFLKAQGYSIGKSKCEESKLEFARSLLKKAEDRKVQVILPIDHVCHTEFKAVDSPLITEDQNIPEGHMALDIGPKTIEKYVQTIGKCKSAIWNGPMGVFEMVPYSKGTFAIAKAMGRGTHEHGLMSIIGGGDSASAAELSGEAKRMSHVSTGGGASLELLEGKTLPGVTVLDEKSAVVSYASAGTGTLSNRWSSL
Summary of the method: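 PGK activity was coupled to GAPDH (100nM final), which generates the unstable substrate 1,3-bisphosphoglycerate in-well. Reactions ran 60 minutes at room temperature in 100mM TEA pH 7.6, 5mM MgCl2, 0.01% Tween-20, then Kinase-Glo Plus luminescence was read.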

[10] = target: phosphoglycerate mutase (Leishmania major) (UniProt Q4Q090); experiment: qHTS Validation Assay to Find Inhibitors of Phosphoglycerate Mutase (AID 504548);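 also: end-point luminescence from Kinase-GloPlus after the PGAM reaction; series mostly up to about 58 µM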
Sequence of phosphoglycerate mutase (Leishmania major) (Q4Q090 1-553): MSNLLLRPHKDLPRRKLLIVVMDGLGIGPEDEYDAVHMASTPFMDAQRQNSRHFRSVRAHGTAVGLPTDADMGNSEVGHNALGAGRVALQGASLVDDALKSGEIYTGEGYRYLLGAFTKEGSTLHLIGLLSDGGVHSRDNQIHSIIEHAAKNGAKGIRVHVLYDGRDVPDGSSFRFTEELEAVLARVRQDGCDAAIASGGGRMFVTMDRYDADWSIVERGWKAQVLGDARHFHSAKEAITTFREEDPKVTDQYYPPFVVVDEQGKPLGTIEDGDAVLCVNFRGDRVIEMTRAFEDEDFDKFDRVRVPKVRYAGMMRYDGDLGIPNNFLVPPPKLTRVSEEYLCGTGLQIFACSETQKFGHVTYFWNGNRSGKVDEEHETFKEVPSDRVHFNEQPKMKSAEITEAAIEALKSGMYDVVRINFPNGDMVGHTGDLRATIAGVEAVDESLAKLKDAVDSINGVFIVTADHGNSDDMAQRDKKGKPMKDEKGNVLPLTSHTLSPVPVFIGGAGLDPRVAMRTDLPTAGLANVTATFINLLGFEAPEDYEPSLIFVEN
Summary of the method: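 L. major PGAM (1.25nM final) was added to substrate buffer and pinned compound, incubated 45 minutes at room temperature, then Kinase-GloPlus added; luminescence read after 10 minutes. Buffer: 100 mM TEA pH 7.6, 5 mM MgCl2, 0.01% Tween-20.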

CCCOc1ccc2nc(NC(=O)OC)sc2c1
Potency [1]: inactive

NCCCC(=O)O
outcome [2]: inactive | activation [3]: -0.125% (inactive) | outcome [4]: inactive | viability change [4]: 14.4% | outcome [5]: inactive | outcome [6]: inactive | outcome [7]: inactive | outcome [8]: inactive | outcome [9]: inactive | outcome [10]: inactive | Potency [1]: inactive

O=C(O)CC(O)(CC(=O)O)C(=O)O
Potency [1]: inactive

C1CNCCN1
Potency [1]: inactive

CN(C)CCCn1cc(C2=C(c3c[nH]c4ccccc34)C(=O)NC2=O)c2ccccc21
Potency [1]: 50.1 µM (active)

COC1C(OC(=O)/C=C/C=C/C=C/C=C/C(=O)O)CCC2(CO2)C1C1(C)OC1CC=C(C)C (stereo unspecified)
Potency [1]: inactive

COc1cc(C[C@H]2C(=O)OC[C@@H]2Cc2ccc(OC)c(OC)c2)ccc1O
Potency [1]: inactive

CN[C@H]1CC[C@@H](c2ccc(Cl)c(Cl)c2)c2ccccc21
outcome [4]: inactive | viability change [4]: 1.73% | outcome [5]: inactive | outcome [6]: inactive | outcome [7]: inactive | outcome [8]: inactive | outcome [9]: inactive | outcome [10]: inactive | Potency [1]: inactive
